Rows were chosen to be rich in hits. Some 12% of all compounds tested hit in one or more screens of this group.
L major viab = inhibitors of Leishmania major promastigote growth. inhibition, % at 10 µM. hit rate 9% among 200,000. Leishmania major promastigotes, resazurin fluorescence viability; in the data active = inhibition above about 50%;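 note: promastigotes grown with compound for 44 hours at 28 °C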
WT yeast gro inh = growth inhibition of WT yeast, mitochondrial fusion screen; mitochondrial fusion phenotypic screen, WT strain; hit rate 2.1% among 190,000; inhibition, % at 10 µM; in the data active = inhibition above about 58%; tested in S. cerevisiae
CHOP inhibitor = blocks CHOP induction under ER stress. CHO-K1 CHOP-promoter luciferase, tunicamycin-induced, 15-18 h. hit rate 3.8% among 220,000. inhibition, % at 10 µM;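 active = compounds that reduced the stress-induced luciferase reporter signal by more than about 70% of percent inhibition, limit read from the data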;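 note: 0% = tunicamycin plus vehicle and 100% = wells without tunicamycin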
Arbovirus anti = blocks arbovirus infection; arbovirus infection cell-based antiviral screen; AID 1251; inhibition, % at 10 µM; hit rate 0.37% among 200,000; in the data active = inhibition above about 30%
Active calls of the source: *; x = not tested or not shown.

SMILES	L major viab	WT yeast gro inh	CHOP inhibitor	Arbovirus anti
CC(C)CN(CC(C)C)c1nnc(NC(=O)Cn2c(=O)oc3ccccc32)s1	9	4	79*	12
CCCCn1c(CN2CCN(c3cccc(Cl)c3)CC2)nc2c1c(=O)n(C)c(=O)n2C	-7	72*	49	-11
O=C(Cn1ncc(Cl)c(Cl)c1=O)N1CCOCC1	14	-15	-35	-31
CCOc1ccc2cc(/C=C/C(=O)c3ccco3)c(Cl)nc2c1	64*	3	13	-8
Cc1cc(Br)c(NC(=O)c2c(-c3c(Cl)cccc3Cl)noc2C)c(Br)c1	x	x	-5	x
Cn1c(=O)c([N+](=O)[O-])c(NCCCn2ccnc2)c2ccccc21	x	x	11	x
Cc1cc(C(=O)N/N=C/c2cccs2)n[nH]1	3	7	-16	2
O=C(NC1CCCCC1)C(c1ccc(O)cc1)N(CC1CCCO1)C(=O)C1COc2ccccc2O1 (stereo not drawn)	50*	6	19	-1
CSC1=N/C(=C\c2ccccc2Cl)C(=O)N1N(C)C	x	x	7	x
CCC(c1nnnn1C1CCCC1)N(Cc1cccs1)Cc1cc2cc(C)ccc2[nH]c1=O (stereo not drawn)	63*	28	69	-18
Cc1ccc(SCc2cc(=O)[nH]c(/N=C(\N)Nc3ccc(C)c(C)c3)n2)cc1	2	x	0	-14
Cc1ccc(S(=O)(=O)N(CC(=O)N2CCC(C)CC2)Cc2ccccc2F)cc1	82*	22	64	-12
COc1cc(N/N=C(\C)c2ccc(N)cc2)nc(-c2ccccc2)n1	3	15	81*	1
CN(C)c1nc(Nc2ccccc2)nc(N(C)C)n1	39	0	-24	-9
CC(Oc1ccc(Cl)cc1Cl)c1nc(-c2ccc(NC(=O)c3ccco3)cc2)no1 (stereo not drawn)	4	85*	41	-14
COc1ccc2[nH]c(=O)c(CN(Cc3cccs3)Cc3nnnn3Cc3ccccc3)cc2c1	23	17	28	7
O=C(COC(=O)c1ccccn1)Nc1nc(-c2cccc([N+](=O)[O-])c2)cs1	x	x	0	x
CSCCC(NC(=O)c1ccccc1)C(=O)N/N=C(\C)c1ccccc1 (stereo not drawn)	0	-2	28	-2
O=C(c1ccoc1)N1CCC(CO)(CCc2ccccc2)CC1	-4	2	5	2
CCCCn1c(N)c(C(=S)NC(=O)CC(C)(C)C)c(=O)n(C)c1=O	2	68*	-24	-21
O=C(OC(C(=O)NCc1ccco1)C(OC(=O)c1ccccc1)C(=O)NCc1ccco1)c1ccccc1 (stereo not drawn)	2	-22	94*	2
CCN(CC)S(=O)(=O)c1ccc(N2CCCC2)c(NC(=O)C2CCCCC2)c1	x	x	10	x
c1ccc(Cn2nnnc2C(c2cccnc2)N2CCN(c3ccccc3)CC2)cc1 (stereo not drawn)	99*	-36	7	3
O=C(Nc1cccc(C(F)(F)F)c1)n1cc(-c2ccccn2)c(N2CCOCC2)n1	-4	77*	38	-12
CCOC(=O)c1ccccc1NC(=O)c1ccc(NS(C)(=O)=O)cc1	3	7	80*	12
SMILES	L major viab	WT yeast gro inh	CHOP inhibitor	Arbovirus anti
O=C(N/N=C\C=C\c1ccco1)c1cc(-c2ccc3ccccc3c2)n[nH]1	13	49	80*	-1
COc1ccc(/C=N/NC(=O)c2nc(-c3ccccc3)n(-c3ccccc3)n2)cc1	44	-20	33	-17
Clc1ccc(-c2nc(NCCN3CCOCC3)c3ccccc3n2)cc1	62*	27	-14	2
CCCc1nc(SCc2cccnc2)c2c(=O)n(C)c(=O)n(C)c2n1	84*	9	38	-25
Cc1nc2ccc(NC(=O)Cc3ccc4c(c3)OCCO4)cc2s1	-3	56	-6	4
O=S(=O)(c1ccc(Cl)cc1)n1c(Cc2ccccc2)nc2ccccc21	42	-13	20	6
CCN(CC)S(=O)(=O)c1cccc(NC(=O)C(=O)c2c(-c3ccccc3)cc3ccccn23)c1	98*	18	15	1
CC1CCN(S(=O)(=O)c2cccc(C(=O)NCc3cccs3)c2)CC1	0	13	73*	16
CCOC(=O)c1cc2c3ccccc3n(CC)c2nc1N	-2	4	73*	5
CCOC(=O)C1(CC2CCCCO2)CCN(S(=O)(=O)c2cccc(F)c2)CC1 (stereo not drawn)	-1	19	22	-5

Screening data (PubChem)
